# Calls of active or inactive are those of the source. How the source made its calls: active means hit-call score of the fitted dose curve at least 0.9, where 1 is the maximum; inactive means score below 0.9.
# Read-out: Lipase C (LIPC), LIPC (gene 3990)
# Experiment: LTEA_HepaRG_LIPC: Life Technologies and Expression Analysis (LTEA) Assay for Lipase C (LIPC) using HepaRG (AID 2283514)
# Details: mRNA level, 48 h; actives raise or lower the signal
# Description: LTEA_HepaRG is a cell based, multiplexed-readout assay that uses HepaRG, a human liver cell line, with measurements taken at 48 hours after chemical dosing on a 96-well plate.LTEA_HepaRG_LIPC is one of 102 assay component(s) measured in the LTEA HepaRG cell culture assay. It is a marker of Steatosis.Data from the assay component LTEA_HepaRG_LIPC was analyzed into 1 endpoint. This assay endpoint, LTEA_HepaRG_LIPC, was analyzed with bidirectional fitting relative to DMSO as the negative control and baseline of activity. Using a type of inducible reporter, measures of mRNA induction for gain or loss-of-signal activity can be used to understand regulation of transcription factor activity. To generalize the intended target to other relatable targets, this assay endpoint is annotated to the esterase intended target family, where the subfamily is lipase.
# A total of 1060 chemcials from the ToxCast library were tested in eight-point concentration-response experiments. Cell culture and cytotoxicity assays were conducted at Thermo Fisher Scientific's Custom Services facility (Madison, WI). A single lot of human HepaRG cells (Thermo Fisher Scientific, Frederick, MD) was used for the cell culture experiments. 96-well format collagen type I coated plates of human HepaRG cells were prepared using established methods. Briefly, cryopreserved HepaRG cells were thawed, plated at a density of approximately 100,000 cells/well in HepaRG Thaw, Plate, and General Purpose media (HPRG770, Thermo Fisher Scientific), and incubated for 48 hours. 0.5% DMSO was selected as vehicle control to balance the requisite need of DMSO in HepaRG cultures to maintain differentiation (for example, baseline metabolism, proportions of hepatocytes vs. cholangiocytes), while enabling further hepatic receptor pathway activation (for example, PXR and CAR) in response to chemical exposure. 48 hours after plating, the culture medium was replaced with HepaRG Serum-Free Incudtion Media. Cells were exposed to each test chemical in duplicate and maintained in CO2 incubators for another 48 hours. Chemical plates were thawed to room temperature and 200x concentrations of treatment groups were prepared. 8-point conentration-reponse curves were made with the highest exposure at 100 uM, followed by half-log dilutions, all in 0.5% DMSO. Each test plate contained variouse controls, induction positive controls (1mM phenobarbital), cytotoxicity positive controls ([…] aflatoxin B1), vehicle controls (0.5% DMSO), and total lysis controls (0.5% DMSO). Cell morphology images were taken using an Essen IncuCyte FLR automated microscope, with six 96-well plates imaged in about 24 minutes. Images were captured and exported and JPEG files. Spent culture media was transfered to black-well plates for the LDH assay, and remaining media was sorted at -80 C for later use. Cells were treated with RLT buffer and frozen until shipped for gene expression analysis. Total RNA was isolated from the cell suspension in 75 uL of Buffer RLT (Qiagen, Germantown, MD 20874) by Quintiles/Expression Analysis (Durham, NC) using a custom isolation procedure. Total RNA from each plate well was transferred to a preamplification plate. Fluidigm's 96.96 Dynamic ArrayTM (Fluidigm, Amsterdam, the Netherlands) technology was used for gene expression analyses by quantitative reverse transcription polymerase chain reaction (qRT-PCR, performed by Quintiles/Expression Analysis, Durham, NC)89. Standard TaqManTM Assays (Applied Biosystems/ThermoFisher Scientific, Foster City, CA) were used to assess the expression of 93 genes selected based on their selectivity and sensitivity to important hepatic receptors known to be modulated by environmental chemicals; importance in human hepatocyte functionality; and hepatotoxicity. […]
Structure (SMILES),outcome,AC50
CC(C)N(C(=O)SCC(Cl)=C(Cl)Cl)C(C)C,inactive,–
CCOP(=O)(NC(C)C)Oc1ccc(SC)c(C)c1 (stereo not given),inactive,–
CCOP(=O)(SC(C)CC)N1CCSC1=O (stereo not given),–,25.6 µM (active)
COc1ccc(C(=CC(=O)N2CCOCC2)c2ccc(Cl)cc2)cc1OC,inactive,–
CCOP(=O)(OCC)Oc1cc(C)nc(C(C)C)n1,inactive,–
O=c1ccc(=O)[nH][nH]1,inactive,–
CCC(CC)Nc1c([N+](=O)[O-])cc(C)c(C)c1[N+](=O)[O-],inactive,–
CSc1nnc(C(C)(C)C)c(=O)n1N,inactive,–
CCOC(=O)CC(SP(=O)(OC)OC)C(=O)OCC (stereo not given),inactive,–
CNC(=O)ON=C(C)SC,inactive,–
CC(Oc1cccc(Cl)c1)C(=O)O (stereo not given),inactive,–
N#CSCSC#N,–,93.7 µM (active)
O=[N+]([O-])c1cc(C(F)(F)F)c(Cl)c([N+](=O)[O-])c1Nc1ncc(C(F)(F)F)cc1Cl,–,24.4 µM (active)
CC[C@H](C)[C@H]1O[C@]2(C=C[C@@H]1C)C[C@@H]1C[C@@H](C/C=C(\C)[C@@H](O[C@H]3C[C@H](OC)[C@@H](O[C@H]4C[C@H](OC)[C@@H](NC)[C@H](C)O4)[C@H](C)O3)[C@@H](C)/C=C/C=C3\CO[C@@H]4[C@H](O)C(C)=C[C@@H](C(=O)O1)[C@]34O)O2,inactive,–
CCCCOC(=O)c1ccccc1C(=O)O,inactive,–
CCCSP(=O)(OCC)Oc1ccc(Br)cc1Cl (stereo not given),inactive,–
CCOP(=S)(OCC)Oc1ccc([N+](=O)[O-])cc1,inactive,–
FC(F)C(F)(F)OCC(Cn1cncn1)c1ccc(Cl)cc1Cl (stereo not given),–,49.8 µM (active)
CN1COCN(Cc2cnc(Cl)s2)C1=N[N+](=O)[O-],inactive,–
CNC(=O)ON=C(SC)C(=O)N(C)C,inactive,–

Structure (SMILES),outcome,AC50
CC(=NC#N)N(C)Cc1ccc(Cl)nc1,inactive,–
CNc1cnn(-c2cccc(C(F)(F)F)c2)c(=O)c1Cl,inactive,–
Cc1nn(-c2cc(NS(C)(=O)=O)c(Cl)cc2Cl)c(=O)n1C(F)F,inactive,–
CN(C)NC(=O)CCC(=O)O,inactive,–
CCCCSP(=O)(SCCCC)SCCCC,–,83.6 µM (active)
CCCOCC(=Nc1ccc(Cl)cc1C(F)(F)F)n1ccnc1,–,15.8 µM (active)
CCCOc1nn(C(=O)NS(=O)(=O)c2ccccc2C(=O)OC)c(=O)n1C,inactive,–
Nc1nc(N)nc(NC2CC2)n1,inactive,–
CC(C)=CC1C(C(=O)OCN2C(=O)C3=C(CCCC3)C2=O)C1(C)C (stereo not given),inactive,–
Nc1c(Cl)cc([N+](=O)[O-])cc1Cl,–,75.3 µM (active)
C#CC(C)(C)NC(=O)c1cc(Cl)cc(Cl)c1,inactive,–
COc1cc(OC)nc(Sc2cccc(Cl)c2C(=O)O)n1,inactive,–
CCc1cnc(C2=NC(C)(C(C)C)C(=O)N2)c(C(=O)O)c1 (stereo not given),inactive,–
CC(C)[C@H](C(=O)O[C@H](C#N)c1cccc(Oc2ccccc2)c1)c1ccc(Cl)cc1,inactive,–
COP(=O)(OC)C(O)C(Cl)(Cl)Cl (stereo not given),inactive,–
CCCCOC(=O)[C@@H](C)Oc1ccc(Oc2ccc(C#N)cc2F)cc1,inactive,–
CCOP(=S)(OCC)SCCSCC,inactive,–
CCc1cccc(C)c1N(C(=O)CCl)C(C)COC (stereo not given),inactive,–
CN(C)C(=O)Nc1cccc(C(F)(F)F)c1,–,50 µM (active)
CCCSP(=O)(OCC)SCCC,inactive,–

# Source: PubChem BioAssay (EPA / NIEHS)
